Data reported in ChEMBL document CHEMBL3988442, “University of Dundee, Small-Polar-MMV Screening Library” (2021).

The molecules below were run against T1, Tyrosyl-tRNA synthetase, putative (Trypanosoma cruzi (strain CL Brener)) (UniProt Q4DSP6) (assay: Trypanosoma cruzi tyrosyl tRNA synthetase (TcYRS) _High Tyrosine SOP). Details: 30 µM.
T1 sequence (whole entry): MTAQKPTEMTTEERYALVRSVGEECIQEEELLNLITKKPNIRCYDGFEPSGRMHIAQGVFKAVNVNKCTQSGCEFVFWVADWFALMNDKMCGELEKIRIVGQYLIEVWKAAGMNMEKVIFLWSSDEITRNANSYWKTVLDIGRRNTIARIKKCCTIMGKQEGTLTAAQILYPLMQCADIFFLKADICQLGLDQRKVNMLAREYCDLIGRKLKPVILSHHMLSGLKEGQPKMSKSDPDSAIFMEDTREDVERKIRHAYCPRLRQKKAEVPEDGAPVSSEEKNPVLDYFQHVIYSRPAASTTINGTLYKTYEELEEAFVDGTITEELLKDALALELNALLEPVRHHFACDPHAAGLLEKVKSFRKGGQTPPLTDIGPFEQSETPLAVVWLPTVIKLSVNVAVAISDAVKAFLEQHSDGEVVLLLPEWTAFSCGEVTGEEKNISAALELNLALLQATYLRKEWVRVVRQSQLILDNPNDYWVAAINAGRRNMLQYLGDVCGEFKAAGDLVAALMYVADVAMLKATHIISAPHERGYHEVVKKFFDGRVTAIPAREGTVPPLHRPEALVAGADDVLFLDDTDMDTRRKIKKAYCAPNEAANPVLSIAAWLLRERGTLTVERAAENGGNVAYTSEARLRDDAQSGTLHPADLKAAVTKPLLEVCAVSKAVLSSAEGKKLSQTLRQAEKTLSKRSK
Format: functional
Parameters: scale not given: direction of the effect not stated beside the values

Compound	Percent Effect [%]
O=C(O)C1(Cc2cc(-c3cccc(F)c3)no2)CCOCC1	2.15
COc1ccc(C2(NC(=O)CCn3cncn3)CCCCC2)cc1	3.23
CCC(CNC(=O)Nc1cnn(CC)c1)N1CCCC1 (stereo not drawn)	3.45
CC1CCCCN1CCNC(=O)c1ccn(-c2ccc(F)cc2)n1 (stereo not drawn)	-26.1
CN1CCCC(c2cccc(Cc3ccccc3Cl)n2)C1 (stereo not drawn)	2.15
COCC1CN(C(=O)CNC(C)=O)Cc2ncnn2C1 (stereo not drawn)	6.45
CCN(Cc1nc(C(C)C)no1)Cc1cccs1	1.07
CCc1nc(CN2CCCN(c3nc4ccccc4o3)CC2)no1	4.3
CC(NC(=O)Cn1cccn1)c1cccnc1 (stereo not drawn)	3.83
COCc1ccccc1NC(=O)[C@@H]1CCCN1C(=O)c1ccco1	1.05
CCc1nnc2n1CCN(CC(=O)Nc1sccc1C#N)C2	5.42
COCC1CCN(C(=O)c2cccc(S(=O)(=O)NCC3(C)COC3)c2)C1 (stereo not drawn)	6.45
CC(C)N1CCC(NCc2cccnc2N(C)Cc2ccccc2)CC1	1.64
CCc1cnc(CN(C)C2CCN(CCc3cccs3)C2)o1 (stereo not drawn)	10.3
CN(CCn1nc2ccccn2c1=O)CC(=O)N1CCCC1	3.19
Cc1ccc(-c2csc(N)c2C#N)cc1	-6.35
O=C(NCCN1CCOCC1)c1ccc(-n2ccc3ccccc32)s1	3.17
Cc1cnn(CC2CN(c3ncnc4ccccc34)CCO2)c1 (stereo not drawn)	1.48
O=S(=O)(Cc1ccccc1)NCc1ccco1	3.16

Each molecule was assayed against T1, Tyrosyl-tRNA synthetase, putative (Trypanosoma cruzi (strain CL Brener)) (assay: Trypanosoma cruzi tyrosyl tRNA synthetase (TcYRS) SOP). Details: 30 µM.
Format: functional
Parameters: scale not given: direction of the effect not stated beside the values

Compound	Percent Effect [%]
COc1cc(CNCCc2nc(C)cs2)cc2c1OCCO2	12.2
Cc1ccc(CN(Cc2ccccn2)C2CC(C)(C)NC(C)(C)C2)s1	3.9
CCc1ccccc1C(=O)N1CCN(S(C)(=O)=O)[C@@H](C)C1	0
COCCN(Cc1ccc(F)cc1Cl)C(=O)c1ccc(=O)[nH]n1	5.13
CC(Oc1ccccc1C(F)(F)F)C(=O)NCC(N)=O (stereo not drawn)	15.8
Cc1cc(-c2cnc(N3CCNC(=O)C3)nc2-c2ccc(C)o2)on1	11.5
Cc1csc(CNC(=O)NCCc2ccc3c(c2)OCCO3)n1	23.5
O=C1COC2(CCN(CC3CC3)CC2)CN1c1ccccc1	8.64
COc1ccc(CCN2CCC(N3CCN(C)C3=O)CC2)cc1	12.2
CCOC(=O)c1c(NC(=O)CN2CCN(C(C)=O)CC2)sc2c1CCC2	13
CC(C)(C(=O)NCC(N)=O)c1ccccc1F	0
COc1c(CNCCNC(=O)Cc2ccc(F)cc2)c(C)nn1C	-18.3
Cc1ccc(C(=O)N2CCO[C@H]3[C@@H](OCc4ccccn4)CC[C@@H]32)o1	-8.97
CN1N=C(C(=O)NCc2ccc3c(c2)CCCN3C)CCC1=O	10.1
Cc1ccc(CCC(=O)N(C)CCN2CCOCC2)c(C)c1	5.2
c1cnnc(N2CCCC2CNCc2nc3ccccc3o2)c1 (stereo not drawn)	25.9
Cc1nc(C(=O)N2CCCC2c2c(C)nn(C)c2C)ccc1C#N (stereo not drawn)	2.53
Cc1noc([C@H]2C[C@@H]3CCN(CC4CC4)C[C@H]3O2)n1	3.85
CCOCC(=O)N1C[C@@H](NC(C)=O)[C@H](c2ccc(OC)cc2)C1	18.5
CCN1CC2(CCNCC2)COc2ccccc2S1(=O)=O	5.13
O=C(O)C1(Cc2cc(-c3cccc(F)c3)no2)CCOCC1	3.9
COc1ccc(C2(NC(=O)CCn3cncn3)CCCCC2)cc1	11.7
CCC(CNC(=O)Nc1cnn(CC)c1)N1CCCC1 (stereo not drawn)	16.5
CC1CCCCN1CCNC(=O)c1ccn(-c2ccc(F)cc2)n1 (stereo not drawn)	23.5
CN1CCCC(c2cccc(Cc3ccccc3Cl)n2)C1 (stereo not drawn)	1.3
COCC1CN(C(=O)CNC(C)=O)Cc2ncnn2C1 (stereo not drawn)	13.6
CCN(Cc1nc(C(C)C)no1)Cc1cccs1	-1.24
CCc1nc(CN2CCCN(c3nc4ccccc4o3)CC2)no1	8.64
CC(NC(=O)Cn1cccn1)c1cccnc1 (stereo not drawn)	13.6
